Laboratory results reported in publication PMC9911399, “Two distinct binding modes provide the RNA-binding protein RbFox with extraordinary sequence specificity”.
Residue numbers refer to the chain shown, from its start. In all, about 16,000 sequences were measured (“ka relative to ugcaugu”: median about 0.0091, highest 2% from about 0.032 on). The sample holds the highest values, similar sequences and a random draw of the others, so the mix is not that of the screen.

T1: RBFOX1 RRM (Homo sapiens, UniProt Q9NWB1 109-208)
T1 sequence: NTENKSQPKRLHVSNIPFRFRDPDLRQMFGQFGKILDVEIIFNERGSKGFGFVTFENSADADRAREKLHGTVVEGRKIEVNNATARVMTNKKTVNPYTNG

B1: CGUGGUC (DNA:RNA)
RNA: GGGAGACCGGAAUUCAGAUUGUCCCGUGGUCUUAAAUCCCGUCGUAGCCACCA
DNA 1: CAATCTGAATTCCGGTCTCCC
DNA 2: TGGTGGCTACGACGGGATT
B2: UCUGCGG (DNA:RNA)
RNA: B1 RNA with C25U, G26C, G29C, U30G, C31G
DNA 1: CAATCTGAATTCCGGTCTCCC
DNA 2: TGGTGGCTACGACGGGATT
B3: AAAACGU (DNA:RNA)
RNA: GGGAGACCGGAAUUCAGAUUGUCCAAAACGUUUAAAUCCCGUCGUAGCCACCA
DNA 1: CAATCTGAATTCCGGTCTCCC
DNA 2: TGGTGGCTACGACGGGATT
B4: AGUCCGC (DNA:RNA)
RNA: B3 RNA with A26G, A27U, A28C, U31C
DNA 1: CAATCTGAATTCCGGTCTCCC
DNA 2: TGGTGGCTACGACGGGATT
B5: GUUAAUG (DNA:RNA)
RNA: B1 RNA with C25G, G26U, G28A, G29A, C31G
DNA 1: CAATCTGAATTCCGGTCTCCC
DNA 2: TGGTGGCTACGACGGGATT
B6: GGGAAUG (DNA:RNA)
RNA: B1 RNA with C25G, U27G, G28A, G29A, C31G
DNA 1: CAATCTGAATTCCGGTCTCCC
DNA 2: TGGTGGCTACGACGGGATT
B7: GGAAAUG (DNA:RNA)
RNA: B3 RNA with A25G, A26G, C29A, G30U, U31G
DNA 1: CAATCTGAATTCCGGTCTCCC
DNA 2: TGGTGGCTACGACGGGATT
B8: GUGAAUG (DNA:RNA)
RNA: B3 RNA with A25G, A26U, A27G, C29A, G30U, U31G
DNA 1: CAATCTGAATTCCGGTCTCCC
DNA 2: TGGTGGCTACGACGGGATT
B9: GAGACCG (DNA:RNA)
RNA: B3 RNA with A25G, A27G, G30C, U31G
DNA 1: CAATCTGAATTCCGGTCTCCC
DNA 2: TGGTGGCTACGACGGGATT
B10: GCGCGAA (DNA:RNA)
RNA: B1 RNA with C25G, G26C, U27G, G28C, U30A, C31A
DNA 1: CAATCTGAATTCCGGTCTCCC
DNA 2: TGGTGGCTACGACGGGATT
B11: GCGAAUC (DNA:RNA)
RNA: B1 RNA with C25G, G26C, U27G, G28A, G29A
DNA 1: CAATCTGAATTCCGGTCTCCC
DNA 2: TGGTGGCTACGACGGGATT
B12: GAGAUUG (DNA:RNA)
RNA: B3 RNA with A25G, A27G, C29U, G30U, U31G
DNA 1: CAATCTGAATTCCGGTCTCCC
DNA 2: TGGTGGCTACGACGGGATT
B13: GCGAAUG (DNA:RNA)
RNA: B3 RNA with A25G, A26C, A27G, C29A, G30U, U31G
DNA 1: CAATCTGAATTCCGGTCTCCC
DNA 2: TGGTGGCTACGACGGGATT
B14: GUGACCG (DNA:RNA)
RNA: B3 RNA with A25G, A26U, A27G, G30C, U31G
DNA 1: CAATCTGAATTCCGGTCTCCC
DNA 2: TGGTGGCTACGACGGGATT
B15: GAGAAUG (DNA:RNA)
RNA: B3 RNA with A25G, A27G, C29A, G30U, U31G
DNA 1: CAATCTGAATTCCGGTCTCCC
DNA 2: TGGTGGCTACGACGGGATT
B16: GUGAAUC (DNA:RNA)
RNA: B1 RNA with C25G, G26U, U27G, G28A, G29A
DNA 1: CAATCTGAATTCCGGTCTCCC
DNA 2: TGGTGGCTACGACGGGATT
B17: UGACAAG (DNA:RNA)
RNA: B3 RNA with A25U, A26G, A28C, C29A, G30A, U31G
DNA 1: CAATCTGAATTCCGGTCTCCC
DNA 2: TGGTGGCTACGACGGGATT
B18: ACGCUGG (DNA:RNA)
RNA: B3 RNA with A26C, A27G, A28C, C29U, U31G
DNA 1: CAATCTGAATTCCGGTCTCCC
DNA 2: TGGTGGCTACGACGGGATT
B19: UGGCAAU (DNA:RNA)
RNA: B3 RNA with A25U, A26G, A27G, A28C, C29A, G30A
DNA 1: CAATCTGAATTCCGGTCTCCC
DNA 2: TGGTGGCTACGACGGGATT
B20: CACCCCG (DNA:RNA)
RNA: B3 RNA with A25C, A27C, A28C, G30C, U31G
DNA 1: CAATCTGAATTCCGGTCTCCC
DNA 2: TGGTGGCTACGACGGGATT
B21: CUUGCCC (DNA:RNA)
RNA: B1 RNA with G26U, G29C, U30C
DNA 1: CAATCTGAATTCCGGTCTCCC
DNA 2: TGGTGGCTACGACGGGATT
B22: CAAUCGU (DNA:RNA)
RNA: B3 RNA with A25C, A28U
DNA 1: CAATCTGAATTCCGGTCTCCC
DNA 2: TGGTGGCTACGACGGGATT
B23: ACUUACA (DNA:RNA)
RNA: B3 RNA with A26C, A27U, A28U, C29A, G30C, U31A
DNA 1: CAATCTGAATTCCGGTCTCCC
DNA 2: TGGTGGCTACGACGGGATT
B24: CACUUGG (DNA:RNA)
RNA: B3 RNA with A25C, A27C, A28U, C29U, U31G
DNA 1: CAATCTGAATTCCGGTCTCCC
DNA 2: TGGTGGCTACGACGGGATT
B25: GUAAUGU (DNA:RNA)
RNA: B3 RNA with A25G, A26U, C29U
DNA 1: CAATCTGAATTCCGGTCTCCC
DNA 2: TGGTGGCTACGACGGGATT
B26: AGGAAUG (DNA:RNA)
RNA: B3 RNA with A26G, A27G, C29A, G30U, U31G
DNA 1: CAATCTGAATTCCGGTCTCCC
DNA 2: TGGTGGCTACGACGGGATT
B27: GGAAUGU (DNA:RNA)
RNA: B3 RNA with A25G, A26G, C29U
DNA 1: CAATCTGAATTCCGGTCTCCC
DNA 2: TGGTGGCTACGACGGGATT
B28: AGGAAUC (DNA:RNA)
RNA: B1 RNA with C25A, U27G, G28A, G29A
DNA 1: CAATCTGAATTCCGGTCTCCC
DNA 2: TGGTGGCTACGACGGGATT
B29: AGGAUUG (DNA:RNA)
RNA: B3 RNA with A26G, A27G, C29U, G30U, U31G
DNA 1: CAATCTGAATTCCGGTCTCCC
DNA 2: TGGTGGCTACGACGGGATT
B30: CGUAAUG (DNA:RNA)
RNA: B1 RNA with G28A, G29A, C31G
DNA 1: CAATCTGAATTCCGGTCTCCC
DNA 2: TGGTGGCTACGACGGGATT
B31: GUAAAUG (DNA:RNA)
RNA: B3 RNA with A25G, A26U, C29A, G30U, U31G
DNA 1: CAATCTGAATTCCGGTCTCCC
DNA 2: TGGTGGCTACGACGGGATT
B32: UCGAAUG (DNA:RNA)
RNA: B3 RNA with A25U, A26C, A27G, C29A, G30U, U31G
DNA 1: CAATCTGAATTCCGGTCTCCC
DNA 2: TGGTGGCTACGACGGGATT
B33: UCGAUUG (DNA:RNA)
RNA: B3 RNA with A25U, A26C, A27G, C29U, G30U, U31G
DNA 1: CAATCTGAATTCCGGTCTCCC
DNA 2: TGGTGGCTACGACGGGATT
B34: CGGAAUG (DNA:RNA)
RNA: B1 RNA with U27G, G28A, G29A, C31G
DNA 1: CAATCTGAATTCCGGTCTCCC
DNA 2: TGGTGGCTACGACGGGATT
B35: CGUCCGU (DNA:RNA)
RNA: B3 RNA with A25C, A26G, A27U, A28C
DNA 1: CAATCTGAATTCCGGTCTCCC
DNA 2: TGGTGGCTACGACGGGATT
B36: UCGAAUC (DNA:RNA)
RNA: B1 RNA with C25U, G26C, U27G, G28A, G29A
DNA 1: CAATCTGAATTCCGGTCTCCC
DNA 2: TGGTGGCTACGACGGGATT

Molecular target: T1, RBFOX1 RRM
Assay: EMSA; HiTS-Eq, 1 nM pool, 10 min; buffer printed only for the single-RNA assays: 10 mM Tris pH 7.5, 150 mM NaCl, 3.4 mM EDTA, 0.001% NP-40, 30 C
Conditions: tags: His6 N-terminal (pET28a); label: 5' 32P
In short: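 Purified wild-type or mutant RbFox RRM at increasing concentrations was equilibrated with 1 nM of 5′-radiolabelled RNA carrying 7 randomized nucleotides for 10 min in 50 µL. Unbound RNA was separated by 8% native PAGE and sequenced. Relative association constants came from read-count changes of each RNA species compared with the control reaction, normalised to the cognate motif.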

| Binder | binding signal |
| --- | --- |
| B1 | 0.017 KA relative to UGCAUGU |
| B2 | 0.0178 KA relative to UGCAUGU |
| B3 | 0.000755 KA relative to UGCAUGU |
| B4 | 0.0128 KA relative to UGCAUGU |
| B5 | 0.0118 KA relative to UGCAUGU |
| B6 | 0.0951 KA relative to UGCAUGU |
| B7 | 0.0124 KA relative to UGCAUGU |
| B8 | 0.0355 KA relative to UGCAUGU |
| B9 | 0.00974 KA relative to UGCAUGU |
| B10 | 0.0104 KA relative to UGCAUGU |
| B11 | 0.0124 KA relative to UGCAUGU |
| B12 | 0.019 KA relative to UGCAUGU |
| B13 | 0.0369 KA relative to UGCAUGU |
| B14 | 0.0167 KA relative to UGCAUGU |
| B15 | 0.0321 KA relative to UGCAUGU |
| B16 | 0.0142 KA relative to UGCAUGU |
| B17 | 0.0143 KA relative to UGCAUGU |
| B18 | 0.0175 KA relative to UGCAUGU |

| Binder | binding signal |
| --- | --- |
| B19 | 0.0132 KA relative to UGCAUGU |
| B20 | 0.002 KA relative to UGCAUGU |
| B21 | 0.00752 KA relative to UGCAUGU |
| B22 | 0.00595 KA relative to UGCAUGU |
| B23 | 0.00166 KA relative to UGCAUGU |
| B24 | 0.0107 KA relative to UGCAUGU |
| B25 | 0.0122 KA relative to UGCAUGU |
| B26 | 0.0471 KA relative to UGCAUGU |
| B27 | 0.0563 KA relative to UGCAUGU |
| B28 | 0.0141 KA relative to UGCAUGU |
| B29 | 0.0293 KA relative to UGCAUGU |
| B30 | 0.0127 KA relative to UGCAUGU |
| B31 | 0.00894 KA relative to UGCAUGU |
| B32 | 0.0323 KA relative to UGCAUGU |
| B33 | 0.0206 KA relative to UGCAUGU |
| B34 | 0.0596 KA relative to UGCAUGU |
| B35 | 0.0125 KA relative to UGCAUGU |
| B36 | 0.0109 KA relative to UGCAUGU |
